Results filed as inconclusive are left out. Calls of active or inactive are those of the source. The call rests on the fitted dose curve; in most records, active means well fitted inhibition curve with a large enough effect; inconclusive means small, poorly fitted or top-dose-only effect; inactive means flat fitted curve, though single readings scatter.
Experiments:
PC26 = assay: qHTS profiling for inhibitors of Plasmodium falciparum proliferation (AID 504749);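 further: 0% = DMSO vehicle and full inhibition = artemisinin control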; details: P. falciparum in erythrocytes, SYBR Green DNA, 72 h; series mostly up to 28.7 µM
Summary of the method: (§1)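 P. falciparum-infected erythrocytes (0.3% parasitemia, 2.5% hematocrit final) were exposed to compounds for 72 h at 37 C in 5% CO2, then lysed with SYBR Green buffer overnight at room temperature; parasite DNA fluorescence was normalized to artemisinin and DMSO controls.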

PC49 = assay: as above; details: P. falciparum in erythrocytes, SYBR Green DNA, 72 h; series mostly up to 28.7 µM
Summary of the method: as §1

SC27B = assay: as above; details: P. falciparum in erythrocytes, SYBR Green DNA, 72 h; series mostly up to 28.7 µM
Summary of the method: as §1

TAB109 = assay: as above; details: P. falciparum in erythrocytes, SYBR Green DNA, 72 h; series mostly up to 28.7 µM
Summary of the method: as §1

TAB113 = assay: as above; details: P. falciparum in erythrocytes, SYBR Green DNA, 72 h; series mostly up to 28.7 µM
Summary of the method: as §1

TAB165 = assay: as above; details: P. falciparum in erythrocytes, SYBR Green DNA, 72 h; series mostly up to 28.7 µM
Summary of the method: as §1

CRL-7250 = normal cell line; assay: Cytotoxic Profiling of Annotated Libraries Using Quantitative High-Throughput Screening (AID 1296008); details: Five cell lines viability, CellTiter-Glo ATP luminescence, 48-72 h; hits give low values; on max response: on the % scale 0 is the no-effect control and ±100 the full control effect
Summary of the method: (§2)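 Compounds were pin-transferred onto cells and incubated 48 or 72 hr at 37 degree Celsius, 95% humidity. CellTiter-Glo was added, plates sat 10 min at room temperature, then ATP-coupled luminescence was imaged as the viability read-out.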

HEK293 = assay: as above; details: Five cell lines viability, CellTiter-Glo ATP luminescence, 48-72 h; hits give low values
Summary of the method: as §2

HaCat [1] = assay: as above; details: Five cell lines viability, CellTiter-Glo ATP luminescence, 48-72 h; hits give low values
Summary of the method: as §2

KB-3-1 = assay: as above; details: Five cell lines viability, CellTiter-Glo ATP luminescence, 48-72 h, hits give low values
Summary of the method: as §2

NIH3T3 [2] = assay: as above; details: Five cell lines viability, CellTiter-Glo ATP luminescence, 48-72 h; hits give low values
Summary of the method: as §2

HACAT [3] = assay: qHTS assay to identify novel small-molecules to repurpose for Merkel cell carcinoma treatment (AID 1296009); details: MCC and control cell lines, CellTiter-Glo viability, 72 h; at 44.8 µM (top of the series) unless noted
Summary of the method: (§3)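 Cells exposed to NPC (8-point) and MIPE (11-point) compound dilutions for 72 hr at 37 degree celsius; viability read by CellTiter-Glo luminescence, normalized to no-cell and DMSO in-plate controls.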

HEK293T = assay: as above; details: MCC and control cell lines, CellTiter-Glo viability, 72 h; at 44.8 µM (top of the series) unless noted
Summary of the method: as §3

MCC-13 = assay: as above; details: MCC and control cell lines, CellTiter-Glo viability, 72 h; series mostly up to 46 µM
Summary of the method: as §3

MCC-26 = assay: as above; details: MCC and control cell lines, CellTiter-Glo viability, 72 h; series mostly up to 46 µM
Summary of the method: as §3

MKL-1 = assay: as above; details: MCC and control cell lines, CellTiter-Glo viability, 72 h; series mostly up to 46 µM
Summary of the method: as §3

UISO = assay: as above; details: MCC and control cell lines, CellTiter-Glo viability, 72 h; series mostly up to 46 µM
Summary of the method: as §3

MKL-2 = assay: as above; details: MCC and control cell lines, CellTiter-Glo viability, 72 h; series mostly up to 46 µM
Summary of the method: as §3

W2 = assay: qHTS profiling for inhibitors of Plasmodium falciparum proliferation (AID 504749);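 further: 0% = DMSO vehicle and full inhibition = artemisinin control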; details: P. falciparum in erythrocytes, SYBR Green DNA, 72 h; series mostly up to 28.7 µM
Summary of the method: as §1

NIH3T3 [4] = assay: qHTS assay to identify novel small-molecules to repurpose for Merkel cell carcinoma treatment (AID 1296009); details: MCC and control cell lines, CellTiter-Glo viability, 72 h; at 44.8 µM (top of the series) unless noted
Summary of the method: as §3
Further: nearly all actives have a fitted effect of over 60% in size.

CC1CC(OC(=O)c2ccccc2O)CC(C)(C)C1 (stereo unspecified)
inactive: Potency (PC26) | Potency (PC49) | Potency (SC27B) | Potency (TAB109) | Potency (TAB113) | Potency (TAB165) | max response (CRL-7250) -4.46% | outcome (HEK293) | outcome (HaCat [1]) | max response (KB-3-1) -9.15% | max response (NIH3T3 [2]) -4.04% | outcome (HACAT [3]) | outcome (HEK293T) | outcome (MCC-13) | outcome (MCC-26) | outcome (MKL-1) | outcome (UISO)

CCC(C)(CN(C)C)OC(=O)c1ccccc1 (stereo unspecified)
inactive: max response (CRL-7250) -17.5% | outcome (HEK293) | outcome (HaCat [1]) | max response (KB-3-1) 0.865% | max response (NIH3T3 [2]) -14.8% | outcome (HACAT [3]) | outcome (HEK293T) | outcome (MCC-13) | outcome (MCC-26) | outcome (MKL-1) | outcome (MKL-2) | outcome (UISO)

CCCCCC(N)=O
inactive: Potency (PC26) | Potency (PC49) | Potency (SC27B) | Potency (TAB109) | Potency (TAB113) | Potency (TAB165) | Potency (W2) | outcome (CRL-7250) | max response (HEK293) -2.09% | outcome (HaCat [1]) | max response (KB-3-1) -2.56% | outcome (NIH3T3 [2]) | outcome (HACAT [3]) | outcome (MCC-13) | outcome (MCC-26) | outcome (MKL-1) | outcome (MKL-2) | outcome (NIH3T3 [4]) | outcome (UISO)

COc1ccc2cc(CCC(C)=O)ccc2c1
inactive: Potency (PC26) | Potency (PC49) | Potency (SC27B) | Potency (TAB109) | Potency (TAB113) | Potency (TAB165) | Potency (W2) | outcome (CRL-7250) | outcome (HEK293) | outcome (HaCat [1]) | max response (KB-3-1) -1.62% | max response (NIH3T3 [2]) -0.0731% | outcome (HACAT [3]) | outcome (HEK293T) | outcome (MCC-13) | outcome (MKL-1) | outcome (MKL-2) | outcome (UISO)

COc1ccc(NS(=O)(=O)c2ccc(N)cc2)nn1
inactive: Potency (PC26) | Potency (PC49) | Potency (SC27B) | Potency (TAB109) | Potency (TAB113) | Potency (TAB165) | Potency (W2) | max response (CRL-7250) 3.69% | outcome (HEK293) | outcome (HaCat [1]) | max response (KB-3-1) 14.2% | max response (NIH3T3 [2]) -9.1% | outcome (HACAT [3]) | outcome (HEK293T) | outcome (MCC-13) | outcome (MCC-26) | outcome (MKL-1) | outcome (MKL-2) | outcome (UISO)

FC(F)(F)C(Cl)Br (stereo unspecified)
inactive: Potency (PC26) | Potency (PC49) | Potency (SC27B) | Potency (TAB109) | Potency (TAB113) | Potency (TAB165) | max response (CRL-7250) 3.98% | max response (HEK293) 0.482% | outcome (HaCat [1]) | max response (KB-3-1) -3.43% | outcome (NIH3T3 [2]) | outcome (HACAT [3]) | outcome (MCC-13) | outcome (MCC-26) | outcome (MKL-1) | outcome (MKL-2) | outcome (NIH3T3 [4]) | outcome (UISO)

COC(=O)c1ccc(O)cc1
inactive: Potency (PC26) | Potency (PC49) | Potency (SC27B) | Potency (TAB109) | Potency (TAB113) | Potency (TAB165) | Potency (W2) | max response (CRL-7250) 1% | max response (HEK293) 3.26% | outcome (HaCat [1]) | max response (KB-3-1) 0.911% | outcome (NIH3T3 [2]) | outcome (HACAT [3]) | outcome (MCC-13) | outcome (MCC-26) | outcome (MKL-1) | outcome (MKL-2) | outcome (NIH3T3 [4]) | outcome (UISO)

CC(=O)OCC(=O)[C@@]1(O)CC[C@H]2[C@@H]3CCC4=CC(=O)C=C[C@]4(C)[C@@]3(F)[C@@H](O)C[C@@]21C
inactive: max response (CRL-7250) 2.22% | outcome (HEK293) | outcome (HaCat [1]) | max response (KB-3-1) 29.8% | max response (NIH3T3 [2]) 0.516% | outcome (HACAT [3]) | outcome (HEK293T) | outcome (MCC-13) | outcome (MKL-1) | outcome (MKL-2) | outcome (UISO)

COc1ccc(C(=O)N2CCN(CC(=O)N3CCOCC3)CC2)cc1
inactive: Potency (PC26) | Potency (PC49) | Potency (SC27B) | Potency (TAB109) | Potency (TAB113) | Potency (TAB165) | Potency (W2) | max response (CRL-7250) 3.53% | max response (HEK293) 4.6% | outcome (HaCat [1]) | max response (KB-3-1) 5.06% | outcome (NIH3T3 [2]) | outcome (HACAT [3]) | outcome (MCC-13) | outcome (MCC-26) | outcome (MKL-1) | outcome (MKL-2) | outcome (NIH3T3 [4]) | outcome (UISO)

CC1(C)S[C@@H]2[C@H](N=CN3CCCCCC3)C(=O)N2[C@H]1C(=O)O
inactive: max response (CRL-7250) -6.32% | max response (HEK293) -2.19% | outcome (HaCat [1]) | max response (KB-3-1) -4.82% | outcome (NIH3T3 [2]) | outcome (HACAT [3]) | outcome (MCC-13) | outcome (MCC-26) | outcome (MKL-1) | outcome (MKL-2) | outcome (NIH3T3 [4]) | outcome (UISO)

CC(C)NC[C@@H](O)COc1ccc(CC(N)=O)cc1
inactive: max response (CRL-7250) -2.68% | outcome (HEK293) | outcome (HaCat [1]) | max response (KB-3-1) 3.62% | max response (NIH3T3 [2]) -2.96% | outcome (HACAT [3]) | outcome (HEK293T) | outcome (MCC-13) | outcome (MCC-26) | outcome (MKL-1) | outcome (MKL-2) | outcome (UISO)

C=CCOc1ccccc1OCC(O)CNC(C)C (stereo unspecified)
inactive: max response (CRL-7250) -3.74% | max response (HEK293) 3.92% | outcome (HaCat [1]) | max response (KB-3-1) -1.61% | max response (NIH3T3 [2]) 4.04% | outcome (HACAT [3]) | outcome (MCC-13) | outcome (MCC-26) | outcome (MKL-1) | outcome (MKL-2) | outcome (UISO)

COc1ccc(C(=O)NCc2ccc(OCCN(C)C)cc2)cc1OC
inactive: Potency (PC26) | Potency (PC49) | Potency (SC27B) | Potency (TAB109) | Potency (TAB113) | Potency (TAB165) | Potency (W2) | outcome (CRL-7250) | max response (HEK293) -0.933% | outcome (HaCat [1]) | max response (KB-3-1) 3.28% | max response (NIH3T3 [2]) -3.79% | outcome (HACAT [3]) | outcome (MCC-13) | outcome (MCC-26) | outcome (MKL-1) | outcome (MKL-2) | outcome (UISO)

O=C(NCC(O)CO)c1c(I)c(C(=O)NCC(O)CO)c(I)c(N(CCO)C(=O)CO)c1I (stereo unspecified)
inactive: max response (CRL-7250) -2.46% | max response (HEK293) -0.64% | outcome (HaCat [1]) | max response (KB-3-1) 27.3% | max response (NIH3T3 [2]) 2.96% | outcome (HACAT [3]) | outcome (MCC-13) | outcome (MCC-26) | outcome (MKL-1) | outcome (MKL-2) | outcome (UISO)

— PubChem BioAssay (NCATS)
